An excerpt weighted towards active compounds, which were near 3.4% of everything screened.
MITF inh = inhibitors of human MITF; AlphaScreen MITF homodimerization, bead proximity signal; hit rate 0.91% among 650,000; inhibition, % at 2.6 µM; in the data active = inhibition above about 50%;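 also: 0% = vehicle wells with protein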
GPR151 ag = human GPR151 activation; Q8TDV0; PathHunter beta-arrestin GPR151 cells, luminescence; activation, % at 11.2 µM; hit rate 1% among 650,000; in the data active = activation above about 4.9%;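 also: 0% = median of compound wells and 100% = cells with positive control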
FBW7 activator = activators of human E3 ligase FBW7. Q969H0. AlphaScreen FBW7–phospho-cyclin E peptide binding, activator screen. normalized activity (activation), % at 26.1 µM. hit rate 0.13% among 650,000; in the data active = normalized activity above about 1.9%;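 also: purified mutant Fbw7 with reduced substrate affinity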
TEAD-YAP block = TEAD-YAP interaction inhibition. HEK-TIYL cells, TEAD-Gal4/YAP UAS-luciferase luminescence. inhibition, % at 9.12 µM. hit rate 1.4% among 640,000; in the data active = inhibition above about 32%;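 also: 0% = median of test compound wells and 100% = reference inhibitor wells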
MITF confirm = human MITF inhibition, confirmation; shares compounds with MITF inh; AlphaScreen MITF homodimerization, biotin/His-MITF beads; inhibition, % at 2.6 µM; hit rate 16% among 4,700;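 active = inhibition above a cutoff derived from the DMSO control wells, cut at about 28% in these data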;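 also: 0% = MITF dimer wells with DMSO only; inhibitors lower the bead chemiluminescence by keeping MITF from dimerizing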
AlphaScreen DR = optically interferes with AlphaScreen signal in dose response | shares compounds with MITF inh | AlphaScreen optical interference counterscreen, cell-free | IC50, µM | hit rate 6% among 480 | AID 1259373; call rule not given here
AS interf ctr = counter-screen: compounds optically interfering with AlphaScreen | shares compounds with MITF inh | LysRS AlphaScreen counterscreen, signal interference, triplicate | inhibition, % at 2.6 µM | hit rate 7.6% among 4,700;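 active = inhibition above a cutoff derived from the DMSO control wells, cut at about 30% in these data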
* = called active by the depositor; . = not tested or not shown.

SMILES	MITF inh	GPR151 ag	FBW7 activator	TEAD-YAP block	MITF confirm	AS interf ctr	others
COc1cc([C@@H]2c3cc4c(cc3[C@@H](O)[C@H]3COC(=O)[C@H]23)OCO4)cc(OC)c1O	11	3	1	-9	.	.
Fc1ccc(CN2CCN(Cc3ccccc3F)CC2)cc1	78*	2	0	-13	-7	-3
O=C(COc1ccc(Cl)cc1)N1CCN(Cc2cccc(F)c2)CC1	68*	0	0	-1	-2	2
C[C@H](N)[C@H](O)c1ccccc1	-11	-3	0	-2	.	.
N#Cc1cc2ccc(O)cc2oc1=O	17	-7	0	0	.	.
C[n+]1c[nH]n2cc(-c3ccc([N+](=O)[O-])cc3)nc21	-11	1	0	-16	.	.
CCN1CCN(Cc2ccc(F)c(Br)c2)CC1	44	1	0	-2	.	.
CCN1CCN(C(=O)COc2ccc(F)cc2)CC1	-14	0	0	-10	.	.
Cc1ccccc1Cc1c(C(=O)NCCn2ccnc2)c(=O)cc(C)n1Cc1ccccn1	7	-1	0	-3	.	.
Cc1cccc(CN2CCN(Cc3cccc(F)c3)CC2)c1	76*	-1	0	3	2	7
CN1CCN(CCC(=O)OC2CC3CCC(C2)N3C)CC1 (stereo not given)	9	1	0	4	.	.
CCC1(C(=O)c2ccccc2)C(=O)NC(=O)N(c2ccccc2)C1=O (stereo not given)	2	0	0	-10	.	.
CC1(C)CN=C(Nc2ccc(N)cc2)S1	-7	0	0	8	.	.
CCOc1ccc(CN2CCN(C(C)CC)CC2)cc1 (stereo not given)	66*	0	0	2	1	-1
O=C(CN1CCN(C(=O)COc2ccccc2F)CC1)c1cccs1	51*	2	0	12	7	20
N/C(=N\N=C\c1ccccc1F)N[N+](=O)[O-]	-6	0	0	0	.	.
CCN(CC)c1ncnc2c1ncn2[C@@H]1O[C@H](COP(=O)(O)OP(=O)(O)C(Br)(Br)P(=O)(O)O)C(O)[C@@H]1O (stereo not given in full)	73*	3	0	.	88*	-23	AlphaScreen DR=>6.5
O=C(O)C1C2c3ccccc3C(c3ccccc32)C1C(=O)NCCO (stereo not given)	-6	-1	0	-21	.	.
COc1ccc(CN2CCN(CCO)CC2)c(OC)c1	5	0	1	10	.	.
CCOC(=O)C1C2NC(=S)N(CCc3ccccc3)C1(C)Oc1ccccc12 (stereo not given)	50	0	0	2	.	.
COc1ccc(CN2CCN(Cc3ccccc3Cl)CC2)cc1Br	78*	0	0	-10	-4	4
O=[N+]([O-])c1ccc(CN2CCN(Cc3ccccc3)CC2)cc1	57*	-1	0	-3	3	11
Fc1ccccc1CN1CCC(n2nnc3ccccc32)CC1	8	-1	0	-4	.	.
COc1ccc(CN2CCN(Cc3ccccc3OC)CC2)cc1	77*	0	0	-8	31*	17	AlphaScreen DR=>7.3
Fc1cccc(CCNCc2ccccn2)c1	62*	0	-1	-8	-5	6
SMILES	MITF inh	GPR151 ag	FBW7 activator	TEAD-YAP block	MITF confirm	AS interf ctr	others
CCOc1ccc(CN2CCN(Cc3ccccc3F)CC2)cc1	75*	0	0	12	8	9
CCN1CCN(Cc2ccc(OC)c(Br)c2)CC1	-7	0	0	-9	.	.
CC(C)N1CC(C)C(OC(=O)c2ccccc2)(c2ccccc2)CC1C (stereo not given)	4	-1	0	7	.	.
COc1ccccc1CN1CCN(Cc2cccc(Cl)c2)CC1	69*	1	0	-8	14	-7
COc1ccc(-c2nc(CSCC(=O)N3CCC4(CC3)OCCO4)c(C)o2)cc1OC	0	0	0	-6	.	.
O=C(COc1ccc(Br)cc1)N1CCN(Cc2ccncc2)CC1	100*	1	0	2	-4	-2
N#CC(C#N)=NNc1ccc(-c2ccccc2)cc1	1	1	0	44*	.	.
COc1cccc(/C=C2\C(=O)C3CCN2CC3)c1OC	0	0	0	-11	.	.

From PubChem BioAssay
